Screening results as filed in PubChem BioAssay.
IL-2 act: activators of IL-2; IL-2 activation reporter assay, cell-based qHTS; stimulated with anti-CD3/CD4/CD28 beads; in transgenic mouse T cells; activation, % (series mostly up to about 46 µM); hit rate 0.065% among 360,000; AID 652025; in the data active means activation above about 50%; inconclusive means mostly about 30% to 49%; further: 0% is about no effect
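Unstimulated transgenic mouse T cells preincubated 60 min with compound, then stimulated with anti-CD3/anti-CD4-coated beads plus anti-CD28 for 18 h at 37 degrees C. IL-2 response read as EGFP and DsRed fluorescence by plate cytometry.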
Nrf2 activator: activates Nrf2 signaling | AREc32 ARE-luciferase reporter (MCF7-derived line), luminescence, 24 h | Potency, µM (top dose mostly 46.1 µM), for the others: at the highest dose activation, usual class: activators | hit rate 0.31% among 410,000; further: potency means the concentration at half of the fitted maximal effect; % of control where 0% means no effect; nearly all actives have a fitted effect of over 65% in size
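AREc32 cells carrying an ARE-driven firefly luciferase reporter were seeded at 1000 cells/well in OPTI-MEM with 5% FBS, then exposed to compound for 24 hr at 37 deg C. Luminescence was read with Steady-Glo after 30 min at RT.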
ELG1 repair inh: inhibitors of ELG1-dependent DNA repair in HEK293T cells | HEK293T ELG1-luciferase reporter, luminescence, 16 h; DNA damage induced by 5-fluorouridine | Potency, µM (doses to about 46.1 µM), for the others: top-dose activity change, negative = inhibition, most hits filed as inhibitors | hit rate 2.3% among 330,000; further: potency means the concentration at half of the fitted maximal effect; on the % scale 0 is the no-effect control and ±100 the full control effect; nearly all actives have a fitted effect of over 55% in size
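Reporter activity after DNA damage by 5-fluorouridine is monitored. Compound-treated cells incubate 16 hr at 37 °C, then ONE-Glo is added for 30 min before luminescence reading.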
BRCA1 expr up: BRCA1 expression activation. MCF7-BRCA1-FFLuc reporter, luminescence, 48 h; response scale: scaled: vehicle 0%, 10 µM genistein 100%. hit rate 1.1% among 380,000. Potency, µM (top dose mostly 46.1 µM), for inactives: at the highest dose activation, usual class: activators. AID 624202; further: potency means the concentration at half of the fitted maximal effect; nearly all actives have a fitted effect of over 80% in size
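Cells: MCF7-BRCA1-FFLuc, 2000/well. Exposure: 48 h, 37 °C, 5% CO2. Read: luminescence, 15 min post-substrate. Controls: genistein 10 microM (maximal activation), DMSO (neutral).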
* = called active by the depositor; ? = inconclusive; / = no result shown. Shown are actives, neighbours in structure and some others; about 3.1% of the full set was active somewhere. Unless noted, the call rests on the fitted dose curve; in most records, active means well fitted curve in the direction sought with a large enough effect; inconclusive means small, poorly fitted or top-dose-only effect, or another doubt; inactive means no such curve, though single readings can be large; an effect the other way counts as inactive or inconclusive.

SMILES	IL-2 act	Nrf2 activator	ELG1 repair inh	BRCA1 expr up
CNC(=S)N1CCN(c2nc3ccccc3s2)CC1	0	3%	?	7.1µM*
C/C(=N\NC(=O)c1cccs1)c1ccc(C(=O)O)s1	-2	2%	?	14µM*
CCOC(=O)C1CCN(Cc2ccc(OCc3ccccc3)cc2)CC1	0	4%	1%	25%
O=C(N/N=C/C(Br)=C/c1ccccc1)c1n[nH]c2c1CCC2	0	22µM*	?	-48%
c1coc(CNc2nc3ccccc3s2)c1	3	?	?	3.2µM*
O=C(Nc1nccs1)c1ccc(S(=O)(=O)NCC2CCCCC2)cc1	-4	0%	2%	-70%
CC(=O)N1CCc2c(sc3c2c(=O)n(-c2ccc(C)cc2)c(=O)n3Cc2ccccc2C)C1	/	4%	/	0%
C(=C\c1nc(-c2cccnc2)no1)/c1ccccc1	0	?	?	2.8µM*
O=C1c2cccc(OCC(=O)N3CCCc4ccccc43)c2CCN1Cc1cccnc1	-6	3%	7.3µM*	-47%
COc1cccc2cc(-c3nc(-c4cccs4)cs3)c(=O)oc12	76*	?	?	29%
Cc1ccc2c(c1)NC(=O)CC(c1ccccc1)=N2	0	4%	?	10µM*
COc1ccc(/C(N)=N/OC(=O)CCC2CCCC2)cc1OC	-4	0%	18%	63%
C/C(=N/NC(=O)c1cccs1)c1ccco1	-1	13µM*	?	13µM*
O=C(Nc1ccccc1Cl)c1ccc2c(=O)n3c(nc2c1)CCC3	2	-1%	?	?
O=C(NCc1cccnc1)C1CCC(c2ccc(Cl)cc2)CC1 (centres undefined)	0	-1%	9.2µM*	-36%
COc1ccc(Cc2c(-c3cccc(Br)c3)nc3ccc(Br)cn23)c(C)c1	-1	?	/	68%
O=C(NCCC1=CCCCC1)c1ccc(=O)oc1	-4	13%	?	-5%
CCOC(=O)c1[nH]c2cc(OC)c(OC)cc2c1NC(=O)C(C)N1CCN(Cc2ccccc2)CC1 (centres undefined)	-3	0%	9.2µM*	-26%
CCCCOC(=O)Nc1ccc(N2CCCCC2)cc1	1	0%	?	?
c1cnc2c(c1)ncc1cscc12	2	0%	?	61%
COc1ccc(-c2cc3nc(-c4ccccc4)cc(N4CCN(C(=O)c5ccoc5)CC4)n3n2)cc1	-2	-2%	/	-14%
CC(C)NC(=O)N(C)C[C@H]1Oc2c(NC(=O)Nc3ccc(C(F)(F)F)cc3)cccc2C(=O)N([C@H](C)CO)C[C@@H]1C	1	11%	-20%	-36%
O=C(Nc1ccc2c(c1)Cc1cc([N+](=O)[O-])ccc1-2)C(F)(F)F	0	9%	/	4µM*
CNC(=O)COC(=O)/C=C/c1cn(-c2ccccc2)nc1-c1ccc2c(c1)OCCO2	0	0%	?	-23%
O=C(Cn1[nH]c(=O)c2ccccc2c1=O)NCCN1C(=O)S/C(=C\c2ccccc2)C1=O	0	13µM*	?	-55%
SMILES	IL-2 act	Nrf2 activator	ELG1 repair inh	BRCA1 expr up
CC(=O)n1c(Cl)c(NC(=O)CCl)c2ccccc21	-3	?	26µM*	-73%
Cc1ccc2c(=O)cc(C(=O)Nc3c(C(=O)c4ccccc4)oc4ccccc34)oc2c1C	/	0%	/	/
O=c1[nH]c2ccccc2nc1Cc1ccccc1	0	0%	-8%	23%
CCOC(=O)c1sc(N)c(C(=O)OCC)c1C	-1	4%	?	73%
Cc1ccc(N(Cc2ccc(C(=O)NCCSc3ccccn3)cc2)S(C)(=O)=O)cc1C	0	3%	9.2µM*	-4%
Oc1cccc2ccc(/C=C/c3ccccc3Br)nc12	-1	10µM*	?	0%
COc1ccc(C(=O)Nc2cc(C)nn2-c2nc3ccccc3[nH]2)c(OC)c1	2	0%	23µM*	-6%
COc1ccc(N2C(=O)CSC23C(=O)N(CC(=O)NC2CCCCC2)c2ccccc23)cc1 (centres undefined)	/	-1%	/	/
CCN(CC)C(=O)c1sc2c(c1C)c(=O)n(-c1ccc(Cl)c(Cl)c1)c(=O)n2Cc1cc(=O)n2ccccc2n1	/	0%	/	/
CC1CCN(C2=NC(=O)/C(=C/c3cccc(O)c3)S2)CC1	-3	5%	?	-1%
CCCCOC(=O)Nc1ccc(C(C)C)cc1	-1	3%	?	11µM*
O=C(CCc1nnc2n(Cc3ccc(F)cc3)c(=O)c3ccccc3n12)N1CCN(c2ccccn2)CC1	2	0%	15µM*	-22%
Cc1cccc2cc(C#N)c(N3CCN(C)CC3)nc12	-3	0%	-1%	11%
COc1ccc(-c2nc(CN3CCN(c4cc(C)nc(C)c4)CC3)c(C)o2)c2ccccc12	0	6%	13%	-36%
NC(=O)c1ccc(N2CCN(c3ccccc3O)CC2)c([N+](=O)[O-])c1	0	2%	16µM*	-14%
Cc1c(Cl)ccc2c(C(=O)NCCN3CCCCC3)cc(-c3ccccn3)nc12	-6	14%	?	-41%
O=c1c2ccccc2c(C=NC2CCN(Cc3ccccc3)CC2)c(O)n1Cc1ccc2c(c1)OCO2	/	/	6.5µM*	/
CNc1ccc(/C=C\CCCO)cn1	1	0%	/	10µM*
CCn1c(COc2ccccc2C)nnc1SCC(=O)N1CCN(c2ccccc2)CC1	-1	1%	?	-69%
Cc1ccc(CCNC(=O)CN2CCN(Cc3ccc(Cl)cc3)C2=O)cc1	/	-1%	/	3%
CCCCN1C(=O)/C(=C/C=C2\Oc3ccccc3N2CC)SC1=S	-57	0%	11%	-2%
COc1ccc(CCN2C(=O)C(Oc3ccccc3C)C2c2ccc3c(c2)OCO3)cc1 (centres undefined)	-6	-1%	16µM*	-72%
COc1ccc(NC(=O)c2sc3nc4c(c(-c5ccc(OC)cc5)c3c2N)C(=O)CC(C)(C)C4)cc1	/	0%	/	/
CCN(C(=O)COC(=O)/C=C/c1nc2ccccc2s1)c1c(N)n(Cc2ccccc2)c(=O)[nH]c1=O	0	13µM*	/	-5%
O=[N+]([O-])c1ccccc1/C=C/C=N/n1c(-c2ccco2)n[nH]c1=S	0	10µM*	13%	-38%
N#CCc1ccc(NC(=O)c2ccc(S(=O)(=O)N3CCCC3)cc2)cc1	0	4%	21µM*	-18%
CC(=O)c1cccc(NC(=O)Nc2ccc(C(=O)N3CCCC3)cc2)c1	-2	-1%	6.5µM*	36%
COc1ccc2sc(-c3ccc(S(C)(=O)=O)cc3)c(C(=O)NCCc3c[nH]c4ccccc34)c2c1	0	4%	18µM*	-10%
Brc1cccc(-c2nn(-c3ccccc3)c3c2cnc2cc4c(cc23)OCO4)c1	/	-1%	/	11%
COC(=O)c1cc(Cl)c(NC(=O)C(C)C)cc1OC	-3	0%	2%	-9%
